Experimental data from publication PMC12136788.
Where a chain is given by its changes, count along the chain named. Over roughly 5,800 sequences, “enrichment r” has its median near 0.54; the highest 2% begin near 16. This excerpt belongs to a sample that is enriched for the highest values.

B1: chr19:42216679:42217007:-|CDS|ENSG00000160570|control|control|control (ssRNA)
RNA: GGGAGUUCUACAGUCCGACGAUCCUUUCUGCUGGAUGAGGCUCCUGGCGCCGCCGGAGGCUUAGCCCGGGCCCGCAGCGGCCUAGAGCUCCUGCUGGAGCUGGAGCGCCGCGGGCAGUGCGACGAGAGCAACCUGCGGCUGCUCAACAGAGGAUUGAGCAUCA
B2: chr1:111117940:111118053:-|3pUTR|ENSG00000156171|unk|total|mutant (ssRNA)
RNA: GGGAGUUCUACAGUCCGACGAUCAGGCUGACAGUAACACUGAUGAAUGCUGAUAAUCAGGAAACAUGAAAGAAGCCAUUUGACCGAUUAUUCUAAAGGAUAUCAUCAAGAAGACUAUUAAAAACACCUAUGCCUAUACUUUUUCAACAGAGGAUUGAGCAUCA
B3: chr8:76983344:76983445:-|CDS|ENSG00000164751|msi1|total|mutant (ssRNA)
RNA: GGGAGUUCUACAGUCCGACGAUCAGCCACCAGUGGCAAAGAAUGCGCUCUAUGUGGAGAGUGGCCCACCAUGCCUCACACCACCGGAUGUGAGCAUAUUUUCUGUUAUUUCUGUGCUAAGAGCCGUUUCUUAUUUGACGUGUACAACAGAGGAUUGAGCAUCA
B4: chr12:101746137:101746238:-|3pUTR|ENSG00000111670|msi1|total|mutant (ssRNA)
RNA: GGGAGUUCUACAGUCCGACGAUCGGUCCGUAAAUUAUUGCAGGCCACCUGUGUCUUUGUCAUACAUUCUUCUUGCUGUUGUUCCGUUUGUUUUUUUUCAAACAACCCUCUAAAAAUGUAAAAACCAUGUUCCGCUUGCAGCUGCAACAGAGGAUUGAGCAUCA
B5: ENSG00000070961:be:win_2001|CDS|ENSG00000070961|bound_else_gene|NA|bound_elsewhere_windowed (ssRNA)
RNA: GGGAGUUCUACAGUCCGACGAUCAAAUGAUAUUGUCACCGGCCUUACAUGCAUUGCUGUUGUGGGGAUUGAAGAUCCUGUGAGACCUGAGGUGCCAGAUGCAAUUAAAAAGUGUCAGAGGGCUGGAAUUACUGUGCGGAUGGUCAACAGAGGAUUGAGCAUCA
B6: ENSG00000145990:stop:overlap|stop_codon|ENSG00000145990|stop_codon|NA|stop_codon (ssRNA)
RNA: GGGAGUUCUACAGUCCGACGAUCUGAGCCCCGCCUACCUGAUCAGCGAGGCCAUGCGCCGCAGCAGGAUGUCCCUCUACUGUUAGCACAGAUUGAGAACCUCGGGGACUUGAGCCUUCUGCAGGGGAUGUCCACAGAGAGGGACAACAGAGGAUUGAGCAUCA
B7: chr9:124811826:124811928:+|3pUTR|ENSG00000185585|msi1|FALSE|unique (ssRNA)
RNA: GGGAGUUCUACAGUCCGACGAUCAAGAAAUUUUCUAGCCCAACUCCCUGUUUCAUGAAAGAGAAAAGAGGCUCAGAAAAGUUUAGAGAGCAGCUCAGUGUCACACUGGGAGCUGGGCACAGCCGAUCUCCUUCCAGAAGGGUUCAACAGAGGAUUGAGCAUCA
B8: chr4:110049619:110049852:-|3pUTR|ENSG00000170522|msi1|total|mutant (ssRNA)
RNA: GGGAGUUCUACAGUCCGACGAUCUUGUUCAAUGUGACAUAACCGUAUUAUAAUUGGUUAAGCCGCUUAAUGAUCCGGCAAACCCGAUGAAAAGAUCCGGGGCUUCCACACUGCACCGAUUACACGCACACCGCCACGCAUACACAACAGAGGAUUGAGCAUCA
B9: chr9:14618660:14618761:-|3pUTR|ENSG00000175893|msi1|FALSE|unique (ssRNA)
RNA: GGGAGUUCUACAGUCCGACGAUCUUAGCUUUCCACAGGGAUUUCUUGAAAUGCUUUUGUUAUUAAACUCAAAAGGCAGUGAUUAGGAUGAAAUAAUUGUACAUAAUUUAUUUUAGUACUGACAGUGUUACAGAUUCUAAUUUACAACAGAGGAUUGAGCAUCA
B10: chr4:110049619:110049852:-|3pUTR|ENSG00000170522|msi1|FALSE|unique (ssRNA)
RNA: GGGAGUUCUACAGUCCGACGAUCUUGUUCAAUGUGACAUAAUAGUAUUAUAAUUGGUUAAGUAGCUUAAUGAUUAGGCAAACUAGAUGAAAAGAUUAGGGGCUUCCACACUGCAUAGAUUACACGCACAUAGCCACGCAUACACAACAGAGGAUUGAGCAUCA
B11: chr6:53267885:53267986:-|3pUTR|ENSG00000012660|msi1_unk|total|mutant (ssRNA)
RNA: GGGAGUUCUACAGUCCGACGAUCUUUAAUGUAAAUCUAACCGUACUUGUAAUUUCUUUCUGCUCCGAAUCUAAAGAUGUGUUCCGAACCUCUUGUUUAAAAAUAACCGACUGCUUAUCAUAAAAUCACAUCUCACACAUUUGACAACAGAGGAUUGAGCAUCA
B12: chr6:53267885:53267986:-|3pUTR|ENSG00000012660|msi1_unk|FALSE|overlapping (ssRNA)
RNA: B11 RNA with C40U, C41A, C64U, C65A, C83U, C84A, C106U, C107A
B13: chr2:171983412:171983537:+|3pUTR|ENSG00000128708|unk|FALSE|unique (ssRNA)
RNA: GGGAGUUCUACAGUCCGACGAUCUGAUGACUUUAAUUUUAAAAUCUUGUGACAUUUUGCUUAUACUAAAAGUUAUCUAUCUUUAGUUGAAUAUUUUCUUUUGGAGAGAUUGUAUAUUUUAAAAUACUGUUUAGAGUUUAUGAGCAACAGAGGAUUGAGCAUCA
B14: ENSG00000198589:be:win_4601|CDS|ENSG00000198589|bound_else_gene|NA|bound_elsewhere_windowed (ssRNA)
RNA: GGGAGUUCUACAGUCCGACGAUCUGGCAGUAGUAUACUUUAUCUCUGUUCUUAUGGUCUCCAAGUACAGAGACAUUUUGGAACCCCAAAAUGAAAGGCAUAGCCAGUCAUGUACAGAAACUGGCAGUGAAAAUGAGAAUGUAUCAACAGAGGAUUGAGCAUCA
B15: chr4:17843545:17843646:+|3pUTR|ENSG00000109805|msi1|total|mutant (ssRNA)
RNA: GGGAGUUCUACAGUCCGACGAUCCUGUGCGCUUCCACGUUACUUUGGCCUGUAUUAAAGCAGCCGAGCAGCAUCAGUUAUUACCGUCCAGAAAAAGUGUGCAUCAGUCAGUCACACAGAUUUAUCACAAUCUGAGGUGGGCCUCAACAGAGGAUUGAGCAUCA
B16: chr8:22006149:22006250:+|3pUTR|ENSG00000130227|msi1|total|mutant (ssRNA)
RNA: GGGAGUUCUACAGUCCGACGAUCGAAUGUAUGAACUGGAGGAAGUUACUACAGUGGAAGGGUUCUUAAUAACAAGGUCUACCCCGCAUGAAGUAUUUAACAUUCUCCCAUCCCUUAAAAAAUAUACAUUUUUAUAAAAUGAAACAACAGAGGAUUGAGCAUCA
B17: chr6:145799413:145799514:-|3pUTR|ENSG00000118496|msi1|total|mutant (ssRNA)
RNA: GGGAGUUCUACAGUCCGACGAUCUUAUCUCACAUACUUACAACUCAACACACAGAGUGACCAUGUGCAGCUUUCUUUUUUGUCCGAUGCCACAUCCGAAGACUCAUCGCAGUGUGUUAUAUGACAGGACAAAGCAAAAACAAACAACAGAGGAUUGAGCAUCA
B18: chr11:46383557:46383658:+|3pUTR|ENSG00000110492|msi1_unk|FALSE|overlapping (ssRNA)
RNA: GGGAGUUCUACAGUCCGACGAUCCCACGCCCUCCCUCUCCCAGGCCCGAGAUGUGACCCACCAGUGCCUUCUGUCUGCUCGUUAGCUUUAAUCAAUCAUGCCCUGCCUUGUCCCUCUCACUCCCCAGCCCCACCCCUAAGUGCCAACAGAGGAUUGAGCAUCA
B19: chr3:10101824:10101929:+|3pUTR|ENSG00000144554|unk|FALSE|unique (ssRNA)
RNA: GGGAGUUCUACAGUCCGACGAUCAAAAUCUCUGAGUCAUGAUUCUGGACUUUGGGAGCUAGUUUUGAAACUCUGAUUUAUUGUAGAACUUAGGCUUGUACCAAUUUUACAAAUAAAUUCUGUUCUAAGUUCUGCCUCAGUUGCCAACAGAGGAUUGAGCAUCA
B20: chr13:32776882:32776983:+|3pUTR|ENSG00000083642|unk|total|mutant (ssRNA)
RNA: GGGAGUUCUACAGUCCGACGAUCAAAGUGUUUUGAAUUGUGUCUUAAUCUCUCCAUAUUCAACUAUUCUUCAUUUACAACAACCGUGACACCAGUAAUUAUGAGAGGCUGUCAUAUAUCAAAGCAGCUCAGGUGGGAUCAACACAACAGAGGAUUGAGCAUCA
B21: chr1:235448940:235449205:-|3pUTR|ENSG00000162885|unk|FALSE|unique (ssRNA)
RNA: GGGAGUUCUACAGUCCGACGAUCAAUAGAGAAUUCCAUUAAAACUAGUCUUAUGACAGAUAUUAACUGUGUUCAGAUUUUAUUAGGCUAGCUAGUUUCUUUCUAUUUAAUAUUUAAAUCUUAUCAUGAAAUGCAGUGAUGAGCCAACAGAGGAUUGAGCAUCA
B22: chr20:11926050:11926151:+|3pUTR|ENSG00000132640|msi1|total|mutant (ssRNA)
RNA: GGGAGUUCUACAGUCCGACGAUCAUGAAAUGGAAUGAAGGCUAAUAUGCUUGCUUUAUUUACUUUUGUAAUCUUGGAUUUUGCCGCUUUUAAAACCCGAAACCAUUGUUCUAACAAAGCAGGCAACUUUAUUCUAUAAACACACAACAGAGGAUUGAGCAUCA
B23: chr4:124666837:124666938:-|3pUTR|ENSG00000151458|msi1|FALSE|unique (ssRNA)
RNA: GGGAGUUCUACAGUCCGACGAUCAAUGAUUUCUUGGCAGUUUAAAAAAAAUAUUUUAUAGUAGUUUAGGGAGCUGCUUUAAGUAGUUUAAAUCUGGAUUUUCCCAGUAGAAUUCUUCUCAUCUCUGGCUAAACAUGUCAGAACCAACAGAGGAUUGAGCAUCA
B24: chr8:65707876:65707977:+|CDS|ENSG00000066855|unk|FALSE|unique (ssRNA)
RNA: GGGAGUUCUACAGUCCGACGAUCCCUGCUGCCCUCAUAGCAGAGGCUCUGAAAAAGAAAUUUGCUUAUCGGUAUCGAAGUGAUAGCCAAGAUGAAGUUGAAAAAGGAAUUCCAAAGUCUGAAUCAGAGGCCACCUCAGAGAGACAACAGAGGAUUGAGCAUCA
B25: chr4:124666837:124666938:-|3pUTR|ENSG00000151458|msi1|total|mutant (ssRNA)
RNA: B23 RNA with U58C, A59C, U61C, A62C, U66C, A67C, U83C, A84C, U107C, A108C
B26: chr10:92030471:92030572:+|3pUTR|ENSG00000095564|unk|FALSE|unique (ssRNA)
RNA: GGGAGUUCUACAGUCCGACGAUCUAUUUUUUUAUUAACUAUUUAUUUGCUAGUUCCAUAAACCAGCUCUUUAACAUAGCUUAUAGUAAUUGAUAUUUUCUUAGAAUAAGUACAGAGCAAUAUAUCAUUAAAGGGCUAUGAAGGCAACAGAGGAUUGAGCAUCA
B27: chr10:92030471:92030572:+|3pUTR|ENSG00000095564|unk|total|mutant (ssRNA)
RNA: B26 RNA with U50C, A51C, U76C, A77C, U83C, A84C, U101C, A102C
B28: ENSG00000107863:be:win_551|CDS|ENSG00000107863|bound_else_gene|NA|bound_elsewhere_windowed (ssRNA)
RNA: GGGAGUUCUACAGUCCGACGAUCAAGGCAACGAAGCUUAUAGCGGCAAUGCCCGCAAUAUACCUGAACCUCCACCAAUCUGCUAUCCCUGGCUGCCAUCUGCCCCAUCAGCCAUGGCACAGCCAGUUGAAAUAUCUCCUCCUGCAACAGAGGAUUGAGCAUCA
B29: ENSG00000066933:stop:overlap|stop_codon|ENSG00000066933|stop_codon|NA|stop_codon (ssRNA)
RNA: GGGAGUUCUACAGUCCGACGAUCAUAGCUCAGAGAAUUUGAAUAUGGAGUCUGAAUAUGCUAUCUCUGAGAAAUCAGAAGCUUAGCCCUUAGCUCCCUGAAGACAGCUGGCAAGUCUGAACCUUCCAGCAAGUUGCGAAAGCACAACAGAGGAUUGAGCAUCA
B30: chr20:11926050:11926151:+|3pUTR|ENSG00000132640|msi1|FALSE|unique (ssRNA)
RNA: B22 RNA with C83U, C84A, C96U, C97A

Biological target: MSI1 full-length (mouse, UniProt Q61474 1-362)
Sequence (Q61474 whole entry): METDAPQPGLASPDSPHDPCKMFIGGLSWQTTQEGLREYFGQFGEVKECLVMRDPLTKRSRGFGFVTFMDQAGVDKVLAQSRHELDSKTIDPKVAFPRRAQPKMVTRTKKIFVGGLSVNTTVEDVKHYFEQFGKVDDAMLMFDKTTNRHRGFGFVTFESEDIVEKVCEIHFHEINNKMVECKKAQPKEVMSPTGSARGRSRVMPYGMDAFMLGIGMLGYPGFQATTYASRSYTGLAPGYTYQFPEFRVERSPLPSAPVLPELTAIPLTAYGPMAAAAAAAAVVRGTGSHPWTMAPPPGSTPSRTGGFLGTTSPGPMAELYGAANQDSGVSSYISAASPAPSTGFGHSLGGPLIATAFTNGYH
Experiment: nsRBNS (natural sequence RNA bind-n-seq); RBNS binding buffer (assumed for nsRBNS): 25 mM Tris pH 7.5, 150 mM KCl, 3 mM MgCl2, 0.01% Triton X-100, 500 ug/ml BSA, 20 U/ml SUPERase-In, 4 C; UNK is unkempt and MSI1 is Musashi-1; names of the RNAs are library labels; protein concentration not given here; high values mean tight binding

Binder	binding signal [enrichment R]
B1	0.233
B2	0.337
B3	0.344
B4	0.343
B5	0.416
B6	0.305
B7	0.831
B8	0.468
B9	1.51
B10	43.1
B11	1.15
B12	26.6
B13	3.32
B14	0.339
B15	0.782
B16	0.38
B17	0.363
B18	1.31
B19	0.376
B20	0.958
B21	13.3
B22	0.37
B23	23.2
B24	0.29
B25	0.225
B26	39.5
B27	27.9
B28	0.51
B29	16.9
B30	1.07
